What all share (experiment): yeast three-hybrid, YBZ-1, SC-Leu-His + 0.5 mM 3-AT, 4 days
Conditions in all cases: tags: N-Gal4 AD-HA kept; label: inside an RPR1-promoter hybrid RNA with tandem MS2 sites; ssRNA

Assay [1] has as its target PUM1 PUF domain R4-DHC (Homo sapiens, UniProt Q14671 828-1176, N971D;Q975C). In a few lines: (§1)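 Pumilio-1 PUF domain libraries, randomized (NNK) at the three base-contacting residues of each repeat, were co-expressed with matching RNA elements from a centromeric plasmid in strain YBZ-1 (LexA–MS2 coat fusion, HIS3 reporter). Transformants were plated on SC-Leu (input) and SC-Leu-His + 0.5 mM 3-AT (selection) for four days, and repeat regions were PCR-amplified and Illumina-sequenced. The interaction score is the log2 change in variant frequency from input to selection, with pseudocount 1 where absent.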

The target in assay [2] is PUM1 PUF domain R4-APT (Homo sapiens, UniProt Q14671 828-1176, N971A;H972P;Q975T). In a few lines: as §1
Assay [3] deals with PUM1 PUF domain R4-VNN (Homo sapiens, UniProt Q14671 828-1176, N971V;H972N;Q975N). In a few lines:
as §1

In assay [4] the target is PUM1 PUF domain R5-RGS (Homo sapiens, UniProt Q14671 828-1176, C1007R;R1008G;Q1011S). In a few lines:
as §1

For assay [5], the target named is PUM1 PUF domain R5-KSV (Homo sapiens, UniProt Q14671 828-1176, C1007K;R1008S;Q1011V). In a few lines:
as §1

Assay [6] deals with PUM1 PUF domain R3-ATE (Homo sapiens, UniProt Q14671 828-1176, C935A;R936T;Q939E). In a few lines: as §1
Assay [7] deals with PUM1 PUF domain R8-QFQ (Homo sapiens, UniProt Q14671 828-1176, N1122Q;Y1123F). In a few lines:
as §1

Assay [8] addresses T1, PUM1 PUF domain R6-LYS (Homo sapiens, UniProt Q14671 828-1176, N1043L;Q1047S).
T1 sequence: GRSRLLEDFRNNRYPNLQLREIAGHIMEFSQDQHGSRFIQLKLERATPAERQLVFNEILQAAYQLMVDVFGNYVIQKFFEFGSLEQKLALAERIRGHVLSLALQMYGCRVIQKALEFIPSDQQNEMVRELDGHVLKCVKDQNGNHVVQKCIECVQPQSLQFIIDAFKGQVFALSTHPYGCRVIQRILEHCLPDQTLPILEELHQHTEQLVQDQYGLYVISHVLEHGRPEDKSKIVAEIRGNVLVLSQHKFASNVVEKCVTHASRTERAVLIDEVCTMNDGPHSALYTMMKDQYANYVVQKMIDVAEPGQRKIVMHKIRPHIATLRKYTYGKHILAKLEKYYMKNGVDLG
In a few lines: as §1

Assay [9] deals with PUM1 PUF domain R3-TWW (Homo sapiens, UniProt Q14671 828-1176, C935T;R936W;Q939W). In a few lines:
as §1

Assay [10] deals with PUM1 PUF domain R3-RRC (Homo sapiens, UniProt Q14671 828-1176, C935R;Q939C). In a few lines:
as §1

Take “GGCUAGAACUAGUGGAUCCCCCGGCGCCCGGCGGCUCGAGCCCGGGUAAGUGUACAUAGUCUGCAUGCCGCCGGGCGCCAUGCCUGCAGGUCGACUCUAGAAAACAUG”: the binding signal in assay [1] is 4.45 log2 enrichment (interaction score).

Regarding “GGCUAGAACUAGUGGAUCCCCCGGCGCCCGGCGGCUCGAGCCCGGGUAAGUGUAUAUAGUCUGCAUGCCGCCGGGCGCCAUGCCUGCAGGUCGACUCUAGAAAACAUG”, the binding signal is 2.95 log2 enrichment (interaction score) in assay [2], 3.82 log2 enrichment (interaction score) in [3] and 6.39 log2 enrichment (interaction score) in assay [1].

With “GGCUAGAACUAGUGGAUCCCCCGGCGCCCGGCGGCUCGAGCCCGGGUAAGUGUUAAUAGUCUGCAUGCCGCCGGGCGCCAUGCCUGCAGGUCGACUCUAGAAAACAUG”, the figures for the binding signal in assay [4] and in [5] were 2.13 log2 enrichment (interaction score) and 2.74 log2 enrichment (interaction score), respectively.

As to “GGCUAGAACUAGUGGAUCCCCCGGCGCCCGGCGGCUCGAGCCCGGGUAAGUGUAAGUAGUCUGCAUGCCGCCGGGCGCCAUGCCUGCAGGUCGACUCUAGAAAACAUG”, the binding signal in [6] was 3.33 log2 enrichment (interaction score).

“GGCUAGAACUAGUGGAUCCCCCGGCGCCCGGCGGCUCGAGCCCGGGUAAGUGUCAAUAGUCUGCAUGCCGCCGGGCGCCAUGCCUGCAGGUCGACUCUAGAAAACAUG”: the binding signal in assay [4] was 2.45 log2 enrichment (interaction score); in assay [5], 3.48 log2 enrichment (interaction score).

Regarding “GGCUAGAACUAGUGGAUCCCCCGGCGCCCGGCGGCUCGAGCCCGGGUAAGUGUAAAUAGUCUGCAUGCCGCCGGGCGCCAUGCCUGCAGGUCGACUCUAGAAAACAUG”, the binding signal in assay [2] was 4.02 log2 enrichment (interaction score); in [7] it was 2.91 log2 enrichment (interaction score); in assay [1], 3.99 log2 enrichment (interaction score); in assay [8] it was 4.98 log2 enrichment (interaction score); in assay [9], 3.61 log2 enrichment (interaction score).

Regarding “GGCUAGAACUAGUGGAUCCCCCGGCGCCCGGCGGCUCGAGCCCGGGUAAGUGUAAUUAGUCUGCAUGCCGCCGGGCGCCAUGCCUGCAGGUCGACUCUAGAAAACAUG”, the binding signal in assay [10] was 3.79 log2 enrichment (interaction score); in assay [9], 1.77 log2 enrichment (interaction score).

Source of the values: paper PMC8384837, “Expanding the binding specificity for RNA recognition by a PUF domain”.
